Screens: PubChem BioAssay, several laboratories
Shn3 3UTR inh: reduction of Shn3 3'UTR firefly luciferase signal, primary screen, Schnurri-3 inhibitor project, cell-based, Clone20 osteoblasts, set 2. AID 588674, 2011. inhibition, % at 12.5 µM. actives 0.52% (n = 360,000). Clone20 osteoblast Shn3 3'UTR firefly luciferase, 24 h;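 active means mean inhibition of at least 75% with every replicate also reaching 75%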;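 further: 0% = median of neutral control wells and 100% = pilot-screen positive control compound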
MITF TRPM1 inh: inhibitors of MITF-dependent TRPM1 promoter reporter, primary screen, cell-based, SK-MEL-5, single point, luciferase. SK-MEL-5 TRPM1 promoter luciferase, 24 h. inhibition, % at 12.5 µM. actives 0.83% (n = 330,000);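 active means mean inhibition across replicates of 60% or more, whatever share of single replicates reaches that level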
TROY signal inh: inhibitors of TROY-driven NF-kB signaling, primary screen, Q293 LMP1-TROYcd cells, NF-kB luciferase, uHTS; Q293 LMP1-TROYcd NF-kB luciferase reporter, 4 h; inhibition, % at 10 µM; actives 0.98% (n = 360,000); AID 1347056, 2019;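 active means compounds whose plate-normalised and pattern-corrected inhibition of the luciferase reporter signal at the single screening dose is 50% or more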
EBV LMP1 NFkB: EBV LMP1-driven NF-kappaB luciferase reporter inhibitors, primary screen, cell-based, luminescence, single point; LMP1-induced NF-kappaB luciferase reporter cells; inhibition, % at 12.5 µM; actives 0.69% (n = 350,000); AID 504558, 2011; in the data active means inhibition above about 41%;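 further: 0% = neutral control wells and 100% = reference inhibitor control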
TWEAK-Fn14 inh: inhibitors of TWEAK-Fn14 signaling, primary screen, luciferase reporter cells, uHTS. TWEAK-stimulated Fn14 reporter cells, luciferase luminescence, 8 h. inhibition, % at 10 µM. actives 2% (n = 360,000). AID 1159606, 2016; in the data active means inhibition above about 50%
Peg3 promoter: Peg3 promoter-driven luciferase inhibitors, primary screen, cell-based, HeLa, luciferase luminescence; inhibition, % at 20 µM; actives 1.7% (n = 360,000); HeLa PEG-Prom luciferase reporter, overnight;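 active means inhibition of at least 50% at 20 µM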
* = called active by the depositor; / = not tested or not shown. Most compounds without a hit are left out; they make up all but 4.1% or so of the library.

SMILES | Shn3 3UTR inh | MITF TRPM1 inh | TROY signal inh | EBV LMP1 NFkB | TWEAK-Fn14 inh | Peg3 promoter
O=C(N/N=C/c1c(O)n(C2CCCCC2)c(=S)[nH]c1=O)c1ccccc1O | 1 | 11 | -21 | 42* | -61 | -23
N#CC1(c2ccccc2)CCN(C2CC(=O)N(c3ccc(F)cc3)C2=O)CC1 (configuration not stated) | 8 | -2 | 6 | 5 | -6 | 18
c1cc2c(cc1[C@H]1OCC3C1CO[C@@H]3c1ccc3c(c1)OCO3)OCO2 (some centres not stated) | 20 | -23 | -2 | -1 | -12 | -12
CC(=O)c1ccc(OC(C)C)c(Cc2c(O)[nH]c(=S)[nH]c2=O)c1 | -8 | 4 | 7 | -1 | 5 | 16
COC(=O)C1=C(c2ccc(F)cc2OCc2ccccc2)C[C@@H]2CC[C@H]1N2C(=O)NCc1ccc(C(F)(F)F)cc1 | 93* | 10 | 17 | -2 | 45 | 37
CCCCn1c(NC(=O)c2ccc(Br)o2)c(C(=O)OCC)c2nc3ccccc3nc21 | -7 | -5 | 59* | -9 | 71* | 22
C=C1C(=O)OC2CC3(C)OC3C3OC3C3=CC(OC3=O)C12 (configuration not stated) | 94* | / | -3 | / | 24 | 96*
Cc1ccc(-n2c(O)c(C=NCCCn3ccnc3)c(=O)[nH]c2=O)cc1 | -18 | 3 | -23 | -1 | 2 | 17
COc1ccc(O)c2c(=O)c3c(OC)cc4c(c3oc12)C1C=COC1O4 (configuration not stated) | 12 | 25 | -15 | 64* | -26 | 20
COc1ccc(-n2nnnc2C(C2CC2)N2CCC3(CC2)C(=O)NCN3c2ccccc2)cc1 (configuration not stated) | 14 | / | -7 | / | 3 | 25
CCCCCC[N+](=O)[O-] | -4 | 7 | -5 | -3 | 5 | -6
CCOc1ccc(CC2(CCc3ccncc3)C(=O)NC(=O)NC2=O)cc1 | -20 | -7 | -15 | 6 | -13 | -4
C=C(C)[C@@]12OC3(c4ccccc4)O[C@@H]1C1[C@@H]4O[C@]4(CO)[C@@H](O)[C@]4(O)C(=O)C(C)=C[C@H]4[C@@]1(O3)[C@H](C)[C@H]2OC(=O)/C=C/C=C/c1ccccc1 (some centres not stated) | -12 | 9 | -239 | -169 | -76 | 100*
O=C(c1ccco1)c1cn(Cc2ccccc2)c2ccccc12 | 1 | -18 | -26 | -5 | 102* | -12
COc1ccc2c(c1)NP(=S)(Oc1ccccc1)N2 (configuration not stated) | -28 | -7 | -4 | 1 | 5 | -3
ClCCN(CCCl)c1ccc(-n2cnc3c(Cl)ncnc32)cc1 | 20 | 84* | 36 | 23 | 75* | 104*
O=c1[nH]c2ccccc2n1C1CCN(C(c2cc3ccccc3o2)c2nnnn2Cc2ccccc2)CC1 (configuration not stated) | 29 | / | 46 | / | 76* | 93*
COC(=O)C1=C(c2ccc(C(C)=O)cc2)C[C@@H]2CC[C@H]1N2C(=O)NC1Cc2ccccc2C1 | -9 | 15 | -17 | 12 | 2 | -2
O=C1NC(=O)C(Cc2ccccc2)(Cc2ccccc2)C(=O)N1 | 13 | 7 | 0 | -9 | 10 | -12
CCOC(=O)[C@]12Cc3cc(Cl)ccc3[C@H]1N(C1CCCCC1)C(=O)c1ccccc12 | / | / | 57* | / | 90* | /
Ic1ccccc1CN[C@@H]1C2CCN(CC2)[C@@H]1C(c1ccccc1)c1ccccc1 | -18 | -7 | -9 | -17 | -27 | 86*
CN(C)C1=C(C#N)C(c2ccccc2)=NP(N(C)C)(N(C)C)=N1 | -12 | 4 | 13 | -6 | -8 | 7
COc1cc(OC)c2c(c1)OCC1CON(C)C21 (configuration not stated) | 16 | -2 | 2 | -1 | 24 | 5
COc1ccc2c(C)c(CCC(=O)N3C[C@H]4C[C@@H](C3)c3cccc(=O)n3C4)c(=O)oc2c1 | -2 | 7 | 2 | 2 | -6 | 3
